D2 antag – antagonists of human D2 dopamine receptor; P14416; HEK293 TREx D2 cells, calcium flux, dopamine EC80; inhibition, % at 10 µM; 340,000 compounds, 2% hits; AID 485344; in the data active means inhibition above about 30%; inactive means below that, where a call was filed
Target sequence (P14416 whole entry, looked up): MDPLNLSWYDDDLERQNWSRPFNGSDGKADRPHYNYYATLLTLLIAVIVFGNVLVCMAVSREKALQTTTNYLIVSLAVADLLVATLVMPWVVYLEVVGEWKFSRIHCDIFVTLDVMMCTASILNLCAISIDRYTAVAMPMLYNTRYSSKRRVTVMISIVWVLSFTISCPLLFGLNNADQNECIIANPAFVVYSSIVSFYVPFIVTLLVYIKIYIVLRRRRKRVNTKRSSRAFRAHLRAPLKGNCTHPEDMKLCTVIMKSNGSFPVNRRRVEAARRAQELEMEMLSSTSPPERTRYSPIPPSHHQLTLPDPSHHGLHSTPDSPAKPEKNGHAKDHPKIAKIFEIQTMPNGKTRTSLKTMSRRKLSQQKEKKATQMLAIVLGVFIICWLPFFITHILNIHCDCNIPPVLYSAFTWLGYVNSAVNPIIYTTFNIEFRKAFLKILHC
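Measurement of antagonist activity uses fluorescent calcium dye in inducible HEK293 T-REx D2 cells: 10 s baseline, compound addition with 180 s read, EC80 dopamine addition with a further 180 s read.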
D2 PAM-1 – positive allosteric modulators of human D2 dopamine receptor | AID 485347 | P14416 | potentiation, % at 10 µM | 340,000 compounds, 0.34% hits | HEK293 T-REx D2, calcium flux, EC20 dopamine potentiation;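 active means potentiation over 3 SD above the plate norm, cut at about 30% in these data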
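Calcium flux readout, no-wash dye, 1 read/s. Inducible HEK293 Trex D2 line, overnight 30 C. Compound alone 180 s (agonist flags), then EC20 dopamine, another 180 s to score potentiation.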
D2 ag-1 – agonists of human D2 dopamine receptor (beta-arrestin). P14416. DiscoveRx PathHunter D2 beta-arrestin, luminescence, 90 min; 100% = 57 uM dopamine signal. activation, % (concentration not given with the values). 360,000 compounds, 0.084% hits. AID 624465; in the data active means activation above about 40%
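Agonist mode: compounds alone added to overnight-plated D2 PathHunter cells for 90 min at 37 C, with 57 uM final dopamine (EC100) defining full response. Beta-arrestin recruitment detected by chemiluminescent reagent, read after 1 h at ambient temperature.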
D2 ag-2 – D2 dopamine receptor (human) agonism; P14416; activation, % at 2 µM; 340,000 compounds, 0.53% hits; HEK293 T-REx D2 cells, calcium flux agonist mode;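 active means activation over 3 SD above normal in the single-dose calcium agonist read, cut at about 30% in these data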
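Calcium-flux readout, 1 cycle/sec over 180 s following compound pin transfer, in inducible HEK293 Trex D2 cells (force-coupled); dopamine controls included. Positive calcium responses during this window marked compounds as potential agonists.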
D2 PAM-2 – positive allosteric modulators of human D2 dopamine receptor; P14416; DiscoveRx D2 beta-arrestin cells, luminescence, 90 min; 100% = 57 uM dopamine signal; potentiation, % (concentration not given with the values); 360,000 compounds, 0.23% hits; in the data active means potentiation above about 50%
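PathHunter D2 cells, attached overnight at 37 deg C, received compound in DMSO plus dopamine at EC20 (50 nM final) for 90 min at 37 deg C. Beta-arrestin recruitment was read as luminescence after 1 h with detection reagent at ambient temperature.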
Hits are given with their value; n = inactive; u = inconclusive; x = not tested or not shown. Most compounds without a hit are left out; they make up all but 2.4% or so of the library.

SMILES	D2 antag	D2 PAM-1	D2 ag-1	D2 ag-2	D2 PAM-2
CCOC(=O)CC1C(=O)NCCN1c1nc2ccc(C)cn2c(=O)c1/C=C1\SC(=S)N(C(C)CC)C1=O (stereo unspecified)	32	n	x	73	x
COc1cccc(Nc2nc(=O)[nH]nc2C)c1	34.2	x	n	n	n
COc1ccccc1-c1nn(-c2ccccc2)cc1C(=O)NCC(c1ccco1)N1CCCC1 (stereo unspecified)	40	n	n	n	n
CNC(=O)c1c(NC(=O)c2ccc(S(=O)(=O)N3CCCCC3C)cc2)sc2c1CCC2 (stereo unspecified)	x	n	x	n	x
CC1CCCCC1NC(=O)CN1CCN(Cc2ccccc2Cl)C1=O (stereo unspecified)	n	n	n	n	n
Cc1ccc[n+](CC(=O)Nc2cccc([N+](=O)[O-])c2)c1	32	n	n	n	n
Brc1ccc(-c2cn3c(n2)CCc2ccc4cccnc4c2-3)cc1	n	32	n	n	n
COc1ccc(-c2noc(C3CC(=O)N(c4ccc(C)c(F)c4)C3)n2)c(OC)c1 (stereo unspecified)	x	n	x	n	x
COc1ccccc1NC(=O)C1=C(C)Nc2nc(SCc3ccc(Cl)cc3)nn2C1c1ccccc1Cl (stereo unspecified)	x	n	x	n	x
CC(C)CSc1nnc2c3ccccc3n(C)c2n1	x	n	n	x	n
CCn1c(=O)c2cc(C(=O)NC3CCC(C)CC3)sc2c2ccccc21 (stereo unspecified)	x	n	x	n	x
Cc1ccccc1OCc1nnc(SCc2cc(=O)c3cccc(F)c3[nH]2)n1C	x	n	x	x	x
NC(=S)N=Nc1c(O)cc(O)c2[nH]c(=O)ccc12	x	x	u	x	66
CNC(=O)c1ccc(-c2sc3nc(N4CCOCC4)c4c(c3c2N)CC(C)(C)OC4)o1	40.6	n	n	n	n
CCN(C(=O)Cn1c(SCc2ccccc2F)nc2cccnc21)c1ccccc1	x	n	x	n	x
COc1ccc(Cl)cc1C(=O)NCC(c1ccco1)N1CCCC1 (stereo unspecified)	n	n	n	n	n
O=C1NC(=Nc2ccccc2)SC1Cc1ccccc1 (stereo unspecified)	n	41	n	n	n
COc1ccc([N+](=O)[O-])cc1NC(=S)NC(NC(C)=O)C(Cl)(Cl)Cl (stereo unspecified)	n	n	n	n	n
O=C(c1ccc2ncsc2c1)N1CCCCC1	n	n	n	n	n
CCC(C(=O)NCCc1ccc(OC)c(OC)c1)n1nc(C)n2c(cc3occc32)c1=O (stereo unspecified)	33	n	n	n	n
O=C(c1ccccc1)N1CCN(CC(O)COc2cccc3ccccc23)CC1 (stereo unspecified)	n	n	n	n	n
O=[N+]([O-])c1cccc(-c2ccc(C(=S)N3CCOCC3)o2)c1	61	n	n	n	n
CCn1c(SCc2ccc(OC)c(F)c2)nc2ccccc2c1=O	n	33	n	n	n
O=C(N/N=C/C=C/c1cccc([N+](=O)[O-])c1)c1ccncc1	n	n	n	n	n
Cc1c(C(=O)N2CCCC2)sc(NC(=O)c2ccc(Cl)cc2)c1C#N	91	n	n	n	n
SMILES	D2 antag	D2 PAM-1	D2 ag-1	D2 ag-2	D2 PAM-2
COc1ccc(CC(=O)NNC2=Nc3cccc4cccc2c34)cc1	n	n	n	n	n
O=C1C2CCCCN2C(=O)N1CCN1CCN(c2ccc(F)cc2)CC1 (stereo unspecified)	x	x	n	x	n
O=C(NCCc1ccc(Cl)cc1)C1CCN(Cc2cc3ccccc3n2Cc2ccccc2)CC1	x	n	x	n	x
Cc1ccc(NC(=O)CSc2nc3ccc(NC(=O)c4cccc(Cl)c4)cc3s2)c(C)c1	x	n	x	n	x
Cc1ccc(NC(=O)CCC(=O)N/N=C/c2ccc(O)cc2)cc1	n	n	n	n	n
O=C(c1ccccc1)N1CCN(Cc2ccc3c(c2)OCO3)CC1	n	n	n	n	n
O=C(Nc1ccc(Cc2ccncc2)cc1)C1CCC(N2C(=O)C3CCCCC3C2=O)CC1 (stereo unspecified)	n	n	n	n	n
O=C(c1cc(-c2ccccc2)nc2ccccc12)N1CCCC1	n	n	n	n	n
NNc1nc(Nc2ccc([N+](=O)[O-])cc2)nc(N2CCCCCC2)n1	n	n	n	n	n
Cc1ccc(OCC(=O)Nc2ccc3nc(SCC(=O)Nc4ccc(C)cc4C)sc3c2)cc1	x	n	x	n	x
COc1ccc(-c2nn(-c3ccccc3)cc2C(=O)Nc2ccc(C(=O)O)cc2)cc1	n	n	n	n	n
CCC(=O)N1CCc2cc(Br)cc(S(=O)(=O)N3CCCC(C(=O)NCc4ccccc4)C3)c21 (stereo unspecified)	x	n	x	n	x
CCOC(=O)CCCCCN1C(=O)c2cccc3cccc(c23)C1=O	n	30	n	n	n
CCS(=O)(=O)NC(C)C(c1cccs1)N1CCN(c2ccc(F)cc2)CC1 (stereo unspecified)	39.7	n	n	n	n
NC(=O)C1CCN(Cc2ccc(OCc3ccccc3)cc2)CC1	n	n	n	n	n
COc1ccc(CC(=O)Nc2ccc(-c3noc(-c4cc(OC)c(OC)c(OC)c4)n3)cc2)cc1	n	42.2	n	n	n
CCOc1ccccc1C(=O)N1CC(=O)Nc2ccc(C)cc2C1c1ccccc1 (stereo unspecified)	x	x	x	n	x
CSc1nsc2nc(=O)c(/C=C3\C(C)=Nc4ccc(C)cc43)c(N)n12	n	x	n	n	n
COc1ccccc1N1CCN(CC(O)c2ccc3cc[nH]c3c2)CC1 (stereo unspecified)	60	n	n	37	n
COc1ccc(-n2nnc(-c3nsc(NC(=O)c4cccc(C)c4)n3)c2C)cc1OC	x	n	x	n	x
Cc1cc(OC(=O)c2ccco2)c(Sc2ccccc2[N+](=O)[O-])c(=O)o1	34	n	n	n	n
CCCN(CCC)CCNC(=O)C1CCN(S(=O)(=O)c2cccc3nsnc23)CC1	37	n	n	n	n
COc1ccc(-c2csc(C)n2)cc1Br	36	n	n	n	n
O=C(Cn1nnc(-c2ccccc2NC(=O)c2ccccc2F)n1)NCc1ccco1	33	n	n	n	n
COC(=O)c1c(NC(=O)CN2CCN(c3ccccc3OC)CC2)c2c(C)cccc2n1C	n	n	x	52.3	x
SMILES	D2 antag	D2 PAM-1	D2 ag-1	D2 ag-2	D2 PAM-2
CCc1cc2c(N[C@@H](Cc3c[nH]c4ccccc34)C(=O)O)ncnc2s1	n	n	n	n	n
COc1ccc(-n2c(-c3ccccc3F)nc3c(cnn3-c3ccc(C)cc3)c2=O)cc1	x	n	x	n	x
O=C(NC1CCCCC1)c1ccc(-c2ccccc2[N+](=O)[O-])o1	59.5	n	n	n	n
Cc1cc(C)nc(SCC(=O)c2ccc([N+](=O)[O-])cc2)n1	n	n	n	n	76.1
O=c1n(Cc2ccc([N+](=O)[O-])cc2)c2ccccc2c2nc(-c3ccccc3)nn12	x	n	x	n	x
COc1ccccc1N1CCN(CC(O)COc2cccc3ccccc23)CC1 (stereo unspecified)	86	n	n	n	n
COc1cc(F)ccc1CN1CCC(C(=O)Nc2ccc(Oc3ccccc3)nc2)CC1	40	n	n	n	n
C=CCc1ccc(OCCCNCc2ccccc2)c(OC)c1	62.2	n	n	n	n
CCOC(=O)c1c(NC(=O)CSc2cn(CCNC(=O)c3ccc(OC)c(OC)c3)c3ccccc23)sc2c1CCCC2	x	n	x	x	x
CS(=O)(=O)N1CCN(c2cnn(-c3ccccc3)c(=O)c2Cl)CC1	n	n	n	n	n
COc1cccc(CNC(=O)COCc2cc(-c3ccc4c(c3)OCO4)on2)c1	x	n	x	n	x

Screens deposited in PubChem BioAssay by National Center for Advancing Translational Sciences (NCATS).
